Data as given in the supplement of paper PMC6089552.
The whole screen tested about 3,200 compounds, of which about 300 (9.4%) showed activity. What follows is part of a selection rich in actives, with near analogues and random picks from the rest. Values without a mark were called inactive.

System: A673/TR/shEF
Assay: cell viability (LOESS-normalised, relative to median of negative controls) (log2 ratio); higher = more viable cells (less compound effect), active = hit call of the paper (over 3 MAD below the median)
Details: treatment time: 72 h
Procedure, shortened: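 For three days, A673/TR/shEF Ewing sarcoma cells in 384-well plates (1,500 per well) were treated with library compounds at two or more concentrations or with DMSO controls, after doxycycline had been added or withheld 24 h beforehand to induce EWS-FLI1 shRNA knockdown. Viability was read by CellTiter-Glo luminescence on an Envision reader. The data were LOESS-corrected per plate, divided by the median of negative controls and log2-transformed.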

[1] = 0.25 µM, library screen: screen1, EWS-FLI1 expression: high (no doxycycline)
[2] = 0.25 µM, library screen: screen1, EWS-FLI1 expression: low (doxycycline-induced shRNA knockdown)
[3] = 2.5 µM, library screen: screen1, EWS-FLI1 expression: high (no doxycycline)
[4] = 2.5 µM, library screen: screen1, EWS-FLI1 expression: low (doxycycline-induced shRNA knockdown)
[5] = 0.103 µM, library screen: screen3, EWS-FLI1 expression: high (no doxycycline)
[6] = 0.103 µM, library screen: screen3, EWS-FLI1 expression: low (doxycycline-induced shRNA knockdown)
[7] = 0.25 µM, library screen: screen2, EWS-FLI1 expression: high (no doxycycline)
[8] = 0.25 µM, library screen: screen2, EWS-FLI1 expression: low (doxycycline-induced shRNA knockdown)
[9] = 0.308 µM, library screen: screen3, EWS-FLI1 expression: high (no doxycycline)
[10] = 0.308 µM, library screen: screen3, EWS-FLI1 expression: low (doxycycline-induced shRNA knockdown)
[11] = 0.926 µM, library screen: screen3, EWS-FLI1 expression: high (no doxycycline)
[12] = 0.926 µM, library screen: screen3, EWS-FLI1 expression: low (doxycycline-induced shRNA knockdown)
[13] = 2.5 µM, library screen: screen2, EWS-FLI1 expression: high (no doxycycline)
[14] = 2.5 µM, library screen: screen2, EWS-FLI1 expression: low (doxycycline-induced shRNA knockdown)
[15] = 2.8 µM, library screen: screen3, EWS-FLI1 expression: high (no doxycycline)
[16] = 2.8 µM, library screen: screen3, EWS-FLI1 expression: low (doxycycline-induced shRNA knockdown)
[17] = 8.3 µM, library screen: screen3, EWS-FLI1 expression: high (no doxycycline)
[18] = 8.3 µM, library screen: screen3, EWS-FLI1 expression: low (doxycycline-induced shRNA knockdown)
[19] = 25 µM, library screen: screen3, EWS-FLI1 expression: high (no doxycycline)
[20] = 25 µM, library screen: screen3, EWS-FLI1 expression: low (doxycycline-induced shRNA knockdown)
[21] = 0.025 µM, library screen: screen2, EWS-FLI1 expression: high (no doxycycline)
[22] = 0.025 µM, library screen: screen2, EWS-FLI1 expression: low (doxycycline-induced shRNA knockdown)
[23] = 25 µM, library screen: screen2, EWS-FLI1 expression: high (no doxycycline)
[24] = 25 µM, library screen: screen2, EWS-FLI1 expression: low (doxycycline-induced shRNA knockdown)

C[C@]12CCC3c4ccc(OS(=O)(=O)O)cc4CCC3C1CC[C@H]2O (some centres not stated)
cell viability (log2) [1]: 0.0646
cell viability (log2) [2]: 0.0512
cell viability (log2) [3]: 0.0988
cell viability (log2) [4]: 0.092

COc1cc2c(cc1O)CC[C@@H]1[C@@H]2CC[C@]2(C)[C@@H](O)CC[C@@H]12
cell viability (log2) [5]: 0.0202
cell viability (log2) [6]: 0.0975
cell viability (log2) [7]: 0.11
cell viability (log2) [8]: 0.04
cell viability (log2) [9]: 0.0934
cell viability (log2) [10]: 0.0693
cell viability (log2) [11]: -0.0172
cell viability (log2) [12]: 0.0926
cell viability (log2) [13]: 0.0437
cell viability (log2) [14]: 0.0893
cell viability (log2) [15]: 0.045
cell viability (log2) [16]: 0.00908
cell viability (log2) [17]: -0.104
cell viability (log2) [18]: -0.0169
cell viability (log2) [19]: -1.25 (active)
cell viability (log2) [20]: -0.177 (active)

COc1ccccc1CN1CCN(Cc2ccc(OC)c(OC)c2)CC1
cell viability (log2) [1]: 0.0157
cell viability (log2) [2]: 0.078
cell viability (log2) [3]: 0.0565
cell viability (log2) [4]: 0.0117

CC(C)(C)c1ccccc1OCC(O)CN1CCCCC1 (configuration not stated)
cell viability (log2) [1]: 0.09
cell viability (log2) [2]: 0.0909
cell viability (log2) [3]: 0.176
cell viability (log2) [4]: 0.0864

CC(=O)Oc1ccc(-c2coc3cc(OC(C)=O)ccc3c2=O)cc1
cell viability (log2) [1]: 0.152
cell viability (log2) [2]: 0.0716
cell viability (log2) [3]: 0.0709
cell viability (log2) [4]: 0.0455

CCOC(=O)C1(O)Oc2cc(OC)cc(OC)c2C(=O)C1c1ccccc1 (configuration not stated)
cell viability (log2) [1]: 0.122
cell viability (log2) [2]: 0.103
cell viability (log2) [3]: 0.112
cell viability (log2) [4]: 0.086

CCN(CC)CCCC(C)Nc1c2ccc(Cl)cc2nc2ccc(OC)cc12 (configuration not stated)
cell viability (log2) [21]: 0.148
cell viability (log2) [22]: 0.0788
cell viability (log2) [1]: 0.215
cell viability (log2) [2]: 0.197
cell viability (log2) [7]: 0.0911
cell viability (log2) [8]: 0.0849
cell viability (log2) [3]: 0.176
cell viability (log2) [4]: 0.252
cell viability (log2) [13]: 0.0338
cell viability (log2) [14]: 0.0518
cell viability (log2) [23]: -4.23 (active)
cell viability (log2) [24]: -2.71 (active)

CCN(CCO)CCCC(C)Nc1ccnc2cc(Cl)ccc12 (configuration not stated)
cell viability (log2) [1]: 0.00358
cell viability (log2) [2]: 0.138
cell viability (log2) [3]: 0.146
cell viability (log2) [4]: 0.0473

CCN(CC)CCCC(C)Nc1ccnc2cc(Cl)ccc12 (configuration not stated)
cell viability (log2) [21]: 0.158
cell viability (log2) [22]: 0.0518
cell viability (log2) [1]: 0.0569
cell viability (log2) [2]: 0.0751
cell viability (log2) [7]: 0.0978
cell viability (log2) [8]: 0.0902
cell viability (log2) [3]: 0.0579
cell viability (log2) [4]: 0.079
cell viability (log2) [13]: 0.0873
cell viability (log2) [14]: 0.0425
cell viability (log2) [23]: 0.0565
cell viability (log2) [24]: 0.0987

CC1(C)C(=O)CC[C@@]2(C)C1C[C@@H](O)[C@@]1(C)C3=CC(=O)O[C@@H](c4ccoc4)[C@]3(C)CCC21 (some centres not stated)
cell viability (log2) [1]: 0.0874
cell viability (log2) [2]: 0.0583
cell viability (log2) [3]: 0.0284
cell viability (log2) [4]: 0.0454

COc1cc2c(cc1O)C(Cc1ccc(O)cc1)N(C)CC2 (configuration not stated)
cell viability (log2) [1]: 0.127
cell viability (log2) [2]: 0.111
cell viability (log2) [3]: 0.067
cell viability (log2) [4]: 0.114

O=C(O[C@@H]1Cc2c(O)cc(O)cc2O[C@@H]1c1cc(O)c(O)c(O)c1-c1c([C@H]2Oc3cc(O)cc(O)c3C[C@H]2O)cc(O)c(O)c1O)c1cc(O)c(O)c(O)c1
cell viability (log2) [1]: 0.0332
cell viability (log2) [2]: 0.0641
cell viability (log2) [3]: 0.0977
cell viability (log2) [4]: -0.0327

COc1ncc(-c2ccc3nccc(-c4ccnnc4)c3c2)cc1NS(=O)(=O)c1ccc(F)cc1F
cell viability (log2) [5]: -0.686 (active)
cell viability (log2) [6]: -0.505 (active)
cell viability (log2) [9]: -1.07 (active)
cell viability (log2) [10]: -0.722 (active)
cell viability (log2) [11]: -1.88 (active)
cell viability (log2) [12]: -1.31 (active)
cell viability (log2) [15]: -2.85 (active)
cell viability (log2) [16]: -2.24 (active)
cell viability (log2) [17]: -3.29 (active)
cell viability (log2) [18]: -2.78 (active)
cell viability (log2) [19]: -3.83 (active)
cell viability (log2) [20]: -3.59 (active)

CC(=O)Nc1ccc2c(c1)C1C=CCC1C(c1ccc(Cl)cc1Cl)N2 (configuration not stated)
cell viability (log2) [1]: 0.141
cell viability (log2) [2]: 0.199
cell viability (log2) [3]: 0.113
cell viability (log2) [4]: 0.349

CCOC(=O)c1c(C)cc(O)c(C)c1O
cell viability (log2) [1]: 0.117
cell viability (log2) [2]: 0.0649
cell viability (log2) [3]: 0.0865
cell viability (log2) [4]: 0.119

CS(=O)(=O)c1ccc2nc(NC(=O)c3cccc(Cl)c3)sc2c1
cell viability (log2) [1]: -0.0938 (active)
cell viability (log2) [2]: 0.0657
cell viability (log2) [3]: 0.0503
cell viability (log2) [4]: 0.0275

CS(=O)(=O)c1ccc(C(=O)Nc2ccc(Cl)c(-c3ccccn3)c2)c(Cl)c1
cell viability (log2) [5]: 0.0228
cell viability (log2) [6]: 0.046
cell viability (log2) [9]: 0.0359
cell viability (log2) [10]: 0.0158
cell viability (log2) [11]: 0.0316
cell viability (log2) [12]: 0.0515
cell viability (log2) [15]: 0.0335
cell viability (log2) [16]: 0.0126
cell viability (log2) [17]: 0.0254
cell viability (log2) [18]: 0.0522
cell viability (log2) [19]: 0.025
cell viability (log2) [20]: 0.0484
